This passage reports growth results from PubChem BioAssay (NCI).

The panel holds about 83,000 compounds, 20% with a hit somewhere; the sample as a whole holds those more often.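 Growth was measured after 48 h exposure to one concentration of compound in 96-well plates. Values under 10 count as active.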 Unmarked numbers belong to inactive results. Activity calls are given as the source filed them.

Experiment in all cases: NCI-60 one-dose screen, 48 h (100 = growth as untreated, 0 = no growth, -100 = all killed)
For experiment [1], the system named is HCT-15 colon. As to conditions: 10 µM unless noted.
Experiment [2] concerns HT29 colon. The following applies: 10 µM unless noted.
Experiment [3] deals with SNB-75 CNS. As to conditions: 10 µM unless noted.
Experiment [4] has as its system SNB-19 CNS. The following applies: 10 µM unless noted.
The test system of experiment [5] is PC-3 prostate. As to conditions: 10 µM unless noted.
Experiment [6] concerns SK-MEL-5 melanoma. As to conditions: 10 µM unless noted.
Experiment [7] has as its system UACC-62 melanoma. The following applies: 10 µM unless noted.
Experiment [8] concerns LOX IMVI melanoma. As to conditions: 10 µM.
The subject of experiment [9] is SK-MEL-28 melanoma. The following applies: 10 µM unless noted.
The subject of experiment [10] is SN12C renal. As to conditions: 10 µM unless noted.
Experiment [11] has as its system UO-31 renal. As to conditions: 10 µM unless noted.
In experiment [12] the test system is TK-10 renal. As to conditions: 10 µM unless noted.
Experiment [13] deals with ACHN renal. The following applies: 10 µM unless noted.
The test system of experiment [14] is CAKI-1 renal. As to conditions: 10 µM unless noted.
Experiment [15] concerns A498 renal. As to conditions: 10 µM unless noted.
Experiment [16] has as its system CCRF-CEM leukemia. As to conditions: 10 µM unless noted.
The test system of experiment [17] is MOLT-4 leukemia. As to conditions: 10 µM unless noted.
In experiment [18] the test system is SK-MEL-2 melanoma. The following applies: 10 µM unless noted.
The test system of experiment [19] is EKVX NSCLC. The following applies: 10 µM unless noted.
Experiment [20] relates to U251 CNS. The following applies: 10 µM unless noted.

Regarding `c1csc(-c2[nH]nc3c2CCc2ccccc2-3)c1`, the growth in [1] was 30.7%; in [2] it was 92.4%; in [3], 55.6%; in experiment [4], 70.3%; in experiment [5], 81.7%; in experiment [6], 84.8%. In addition, the growth in experiment [7] was 90%; in [8] it was 97.5%; in [9], 104%; in experiment [10], 93.5%; in experiment [11] it was 53.8%; in experiment [12], 27.8%. The growth in experiment [13] is 82.3%; in experiment [14], 79%; in experiment [15], 77.7%; in experiment [16], 98.1%; in experiment [17] it was 69.6%.
In the case of `Cc1ccc2c(c1)sc(-c1ccc(N(C)C)cc1)[n+]2C`, the growth was 68.7% in experiment [1]; 4.16% (active) in [2]; 14.2% in [3]; 16.1% in experiment [4]; -76.6% (active) in [6]; 8.89% (active) in [7]. The growth in experiment [8] was 1.78% (active); in experiment [9] it was 30.8%; in [18], 0.0539% (active); in experiment [19], 6.29% (active); in [10], 3.59% (active); in experiment [11], 65.1%. The growth in experiment [12] was 14.8%; in experiment [13], 63.6%; in experiment [14], 72.3%; in experiment [15] it was -6.25% (active); in experiment [16], 10.7%; in experiment [17], -42.4% (active).
As for `CCCCCCCCCCCC[n+]1ccc(CCCCCCCCC)cc1`, the growth in [1] was -48% (active); in experiment [2], -84% (active); in [3], -70% (active); in experiment [20], -94.6% (active); in experiment [5], -51.6% (active); in experiment [6] it was -96.8% (active). Also, the growth is -76.9% (active) in experiment [7]; -94.6% (active) in [8]; -70.9% (active) in experiment [9]; -48.1% (active) in [18]; -70.9% (active) in [10]; -19.4% (active) in experiment [11]. In addition, the growth is -31.4% (active) in experiment [12]; -80.7% (active) in experiment [13]; 23.4% in experiment [14]; -25.4% (active) in experiment [15]; -34.9% (active) in experiment [16]; -44.7% (active) in [17].
On to `CC1(C)OCC(COC(c2ccccc2)(c2ccccc2)c2ccccc2)O1` (stereo not drawn), for which the growth is 100% in [1]; 91.9% in experiment [2]; 89.3% in [3]; 95.3% in experiment [20]; 89.2% in [5]; 105% in experiment [6]. In addition, the growth in experiment [7] was 99.3%; in [8] it was 89.1%; in experiment [9], 103%; in [18], 83.3%; in experiment [10] it was 102%; in experiment [11], 85.7%. Besides, the growth in [13] is 97.6%; in experiment [14] it was 89.1%; in experiment [15], 57.2%; in [16], 102%; in [17], 93.1%.
As for `CC[n+]1ccc(Nc2ccc(NC(=O)c3ccc(Nc4cc[n+](CC)c5ccc([N+](=O)[O-])cc45)cc3)cc2)cc1`, the growth was 96.2% in [1]; 57.1% in experiment [2]; 98.4% in experiment [3]; 62.5% in experiment [20]; 54.2% in [5]; 65.7% in experiment [6]. Besides, the growth was 79.4% in [7]; 85.7% in [8]; 90.3% in experiment [9]; 111% in experiment [18]; 86% in [10]; 91.4% in experiment [11]. Further, the growth in experiment [12] is 152%; in experiment [13], 96.9%; in experiment [14] it was 94.2%; in [15], 103%; in experiment [16], 89.1%; in experiment [17], 93.3%.
Turning to `OCCOSCCO`, the growth in experiment [1] was 89%; in experiment [2], 106%; in experiment [3], 99.3%; in experiment [4], 110%; in experiment [5], 113%; in experiment [6], 101%. Moreover, the growth in [7] is 114%; in experiment [8], 103%; in experiment [9], 108%; in [18], 106%; in experiment [10] it was 111%; in [11], 96.3%. The growth was 100% in [12]; 91.2% in experiment [13]; 101% in experiment [14]; 120% in [15]; 107% in [16]; 104% in experiment [17].
For `Cc1cc2nc(CC(=O)c3ccncc3)c(=O)[nH]c2cc1C`, the growth in experiment [1] was 94.6%; in experiment [2] it was 105%; in experiment [3], 86.2%; in experiment [20], 77.2%; in experiment [5], 95.6%; in [6], 98.1%. In addition, the growth is 88.9% in [7]; 106% in experiment [8]; 109% in [9]; 115% in experiment [18]; 56.1% in experiment [19]; 84.7% in [10]. Further, the growth in experiment [12] was 107%; in [13], 93.6%; in [14] it was 82.9%; in experiment [15], 98.4%; in experiment [16], 93.6%; in experiment [17] it was 104%.
`COc1cc(NCc2ccc3nc(N)nc(N)c3c2C)cc(OC)c1OC` (tested in a mixture with another compound): the growth was 26.1% in experiment [1]; 20% in experiment [2]; 33.1% in experiment [3]; 31.8% in experiment [4]; 23.4% in experiment [5]; 21.1% in experiment [6]. For the same compound, the growth in experiment [7] is 30.5%; in [8], 16.3%; in experiment [19], 55.8%; in [10] it was 44.7%; in [11] it was 34.9%; in [12], 31.1%. Moreover, the growth in [13] is 23.8%; in experiment [14] it was 25.4%; in experiment [15] it was 32.9%; in [16], 19.9%; in experiment [17], 20.6%.
For `CCCN(CCC)C(=O)c1ccc(C)cc1`, the growth was 100% in experiment [1]; 96% in experiment [2]; 105% in [3]; 98.2% in experiment [4]; 86.5% in experiment [5]; 92.2% in experiment [6]. The growth in experiment [7] was 97.2%; in [8] it was 95.4%; in [9], 105%; in experiment [10] it was 97.9%; in [11], 94.1%; in experiment [12], 99.6%. For the same compound, the growth was 102% in [13]; 99.2% in experiment [14]; 27% in experiment [15]; 85.7% in experiment [16]; 101% in [17].
